Measurements as given in PubChem BioAssay (NCATS).
Several values for one entry are separate records, joined by “and”; a condition that tells them apart may be missing. Equal values may be shown once. Results filed as inconclusive are left out. Some compounds were tested as several samples or in several runs, with calls that do not always agree. Activity calls are given as the source filed them. Unless noted, calls follow the shape of the dose curve; as a rule, active = well fitted curve in either direction with a large enough effect (not every such curve was filed as active); inconclusive = small, poorly fitted or top-dose-only effect, or another doubt; inactive = flat fitted curve, though single readings scatter. Residues, ends and D or L forms follow the SMILES beside them. *: point of attachment. Cbz = O=C(OCc1ccccc1)*

What was measured:
[1] = AP1 Signaling Pathway (AID 357); conditions: ME-180 AP-1-bla reporter, EGF-induced, beta-lactamase ratio, 5 h; at 38 µM (top of the series) unless noted; also: % is scaled to controls: 0 for no effect and ±100 for the full control effect
Outline: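 AP-1-bla ME-180 cells with beta-lactamase reporter under AP-1 response element, stimulated with EC50 EGF; compounds titrated, 5 hours at 37 degrees Celsius. CCF4 read at 460/530 nm ratio; positive and negative modulators judged by AC50.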

[2] = target: Cytochrome P450 1A2 (Homo sapiens) (UniProt P05177); assay: p450-cyp1a2 (AID 410; calls by dose curve; also: potency is read from the fitted curve at half-maximal effect;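 as to activity change, negative = inhibition: -100% = full effect of reference inhibitor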)
Cytochrome P450 1A2 (Homo sapiens), sequence (P05177 whole entry, looked up): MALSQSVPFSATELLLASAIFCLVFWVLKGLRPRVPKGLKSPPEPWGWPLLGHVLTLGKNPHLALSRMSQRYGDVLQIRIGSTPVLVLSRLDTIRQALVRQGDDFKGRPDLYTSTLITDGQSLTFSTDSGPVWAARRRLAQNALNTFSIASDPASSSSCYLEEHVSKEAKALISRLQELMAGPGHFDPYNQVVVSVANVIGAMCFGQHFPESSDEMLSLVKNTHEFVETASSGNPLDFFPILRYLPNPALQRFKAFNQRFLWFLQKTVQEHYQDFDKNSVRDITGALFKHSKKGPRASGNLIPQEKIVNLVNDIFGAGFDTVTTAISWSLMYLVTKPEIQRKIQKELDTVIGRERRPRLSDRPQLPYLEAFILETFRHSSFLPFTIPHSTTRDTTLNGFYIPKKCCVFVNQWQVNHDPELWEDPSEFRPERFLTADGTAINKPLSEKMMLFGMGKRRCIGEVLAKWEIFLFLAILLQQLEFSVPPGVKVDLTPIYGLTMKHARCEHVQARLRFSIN
Outline: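 20nM CYP1A2, 100uM Luciferin-ME (=Km), 100mM KPO4; cpd 10 min RT; +NADPH regen, 60 min RT; stop/detect 20 min; luminescence. Normalized to furafylline 57 uM = full inhibition.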

[3] = Stat Signaling Pathway (AID 446); conditions: ME-180 (cervical carcinoma) SIE beta-lactamase reporter, IL-6 stimulated, 5 h;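 also: ME-180 cervical cancer cells given 40 pM IL-6 alongside compound; SIE-controlled beta-lactamase reporter measured as 460/530 nm FRET emission ratio; % is scaled to controls: 0 for no effect and ±100 for the full control effect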
Outline: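 FRET read-out (405 nm excitation, 460/530 nm emission) of a beta-lactamase reporter under a STAT-inducible element in ME-180 cervical carcinoma cells. Cells with compound receive 40 pM IL-6 for 5 h. Values are normalised to AC90 stimulation and AC90 JAK-inhibitor controls.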

[4] = target: Glucocorticoid receptor (Homo sapiens) (UniProt P04150); assay: GR-GFP Redistribution (AID 450;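 active = compounds whose dose series gives a full or clear partial fitted curve of increased nuclear translocation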; also: potency is read from the fitted curve at half-maximal effect); conditions: U2OS GR-GFP nuclear translocation, laser cytometry, 2 h
Glucocorticoid receptor (Homo sapiens), sequence (P04150 whole entry, looked up, the tested form may be a part): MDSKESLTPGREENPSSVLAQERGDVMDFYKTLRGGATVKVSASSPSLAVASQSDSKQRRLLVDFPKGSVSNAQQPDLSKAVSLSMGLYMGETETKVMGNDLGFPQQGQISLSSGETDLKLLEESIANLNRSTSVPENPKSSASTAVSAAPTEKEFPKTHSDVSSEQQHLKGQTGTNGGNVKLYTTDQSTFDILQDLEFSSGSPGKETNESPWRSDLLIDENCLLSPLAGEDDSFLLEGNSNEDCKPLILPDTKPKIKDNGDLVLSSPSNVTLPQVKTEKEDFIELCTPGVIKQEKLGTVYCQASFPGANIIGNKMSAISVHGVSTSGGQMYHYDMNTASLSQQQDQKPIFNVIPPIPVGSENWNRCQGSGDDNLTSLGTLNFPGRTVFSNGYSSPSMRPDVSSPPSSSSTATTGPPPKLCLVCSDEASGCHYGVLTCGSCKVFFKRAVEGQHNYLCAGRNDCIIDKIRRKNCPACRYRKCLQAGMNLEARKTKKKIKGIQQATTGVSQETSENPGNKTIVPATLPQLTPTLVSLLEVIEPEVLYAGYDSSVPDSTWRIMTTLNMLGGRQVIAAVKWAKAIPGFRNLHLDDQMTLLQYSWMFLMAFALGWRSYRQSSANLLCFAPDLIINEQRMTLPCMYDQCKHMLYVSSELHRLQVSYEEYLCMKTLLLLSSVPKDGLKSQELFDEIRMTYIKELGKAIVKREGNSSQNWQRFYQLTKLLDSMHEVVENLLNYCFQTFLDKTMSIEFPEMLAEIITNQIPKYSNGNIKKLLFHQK

[5] = target: Glucocorticoid receptor (Homo sapiens) (UniProt P04150); assay: GR-EFC Redistribution (AID 451; calls by dose curve; also: potency is read from the fitted curve at half-maximal effect); conditions: CHO-K1 GR-EFC translocation, beta-gal luminescence, 2 h
Outline: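 CHO-K1 cells expressing nuclear EA and GR-ED fragments of b-gal; compounds titrated up to 46 uM final, 2 h at 37 C. GR nuclear translocation read as complemented b-gal luminescence after 1 h RT detection.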

[6] = target: Mitogen-activated protein kinase 10 (Mus musculus) (UniProt Q61831); assay: JNK3 AlphaScreen Assay (AID 530);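 also: kinase came from lysate of stimulated human HepG2 cells; signal reports phosphorylation of biotinylated GST-cJun 1-79 at Ser73 with 10 µM ATP; % is scaled to controls: 0 for no effect and ±100 for the full control effect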
Outline: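 HepG2 lysate (IL-1b/TNFa pre-activated) + biotin-GST-cJun 1-79 + anti-pSer73 cJun; cpd titration, 15 min RT; ATP 10 uM start; Tris pH 7.6, MgCl2, DTT, vanadate; beads in EDTA buffer; AlphaScreen.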

[7] = NFAT Signaling Pathway (AID 444); conditions: Jurkat NFAT-bla M1, carbachol, beta-lactamase ratio, 5 h; at 38 µM (top of the series) unless noted;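 also: carbachol stimulus at about its EC50 of 1 µM final; % is scaled to controls: 0 for no effect and ±100 for the full control effect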
Outline: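 Jurkat cells with NFAT-driven β-lactamase reporter and co-expressed M1 receptor, stimulated with carbachol (final 1 uM, ~EC50), compound titration, 5 h at 37 °C. CCF4 loaded 1 h at RT; 460/530 nm ratio gave %activity and AC50.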

[8] = at 38 µM (top of the series) unless noted

Row | Compound | activity change, negative = inhibition [1] | Potency [2] | activity, negative = inhibition [3, 8] | Potency [4] | Potency [5] | outcome [6] | activity change, negative = inhibition [7] | activity, negative = inhibition ([3]; at 17.2 µM (top of the series)) | activity, negative = inhibition ([3]; at 38 µM (top of the series))
1 | CN[C@H](CC(=O)O)C(=O)O | -0.55% (inactive) | inactive | 2.84% (inactive) | > 46 µM (inactive) | > 46 µM (inactive) | inactive |  |  | 
2 | O=C(O)c1cccnc1C(=O)O | -4.89% (inactive) | inactive | -7.1% (inactive) |  |  | inactive | -4.14% (inactive) |  | 
3 | N=C(N)SCCc1cnc[nH]1 | 5.57% (inactive) | inactive |  | > 46 µM (inactive) | > 46 µM (inactive) | inactive | -4.42% (inactive) |  | 
4 | CCSC(=N)N | -24.3% (inactive) | inactive | 9.06% (inactive) | > 46 µM (inactive) | > 46 µM (inactive) | inactive |  |  | 
5 | CCCc1c(OCCCOc2ccc(OCC(=O)O)cc2)ccc(C(C)=O)c1O | -9.01% (inactive) | 31.6 µM (active) | 11.2% (inactive) |  | > 46 µM (inactive) | inactive | -26.4% (inactive) |  | 
6 | CC(C)[C@H](NC(=O)OCc1ccccc1)C(=O)N[C@H](C=O)Cc1ccccc1 (Cbz-Val-Phe-aldehyde) | -8.71% (inactive) | inactive |  |  | > 46 µM (inactive) | inactive | -9.23% (inactive) |  | 
7 | O=C(O)C1=CCNCC1 | -4.73% (inactive) | inactive | 16.7% (inactive) | > 46 µM (inactive) | > 46 µM (inactive) | inactive |  |  | 
8 | CC[N+](CC)(CC)CC(=O)Nc1c(C)cccc1C | 6.05% (inactive) | inactive and 31.6 µM (active) | -19.8% (inactive) |  | > 46 µM (inactive) | inactive | -27.1% (inactive) |  | 
9 | O=C(O)Cc1c[nH]c2ccc(O)cc12 | 21.9% (inactive) | inactive |  | > 46 µM (inactive) | > 46 µM (inactive) | inactive | 6.87% (inactive) |  | 
10 | CCN(CC)CCCCCCCCOC(=O)c1cc(OC)c(OC)c(OC)c1 | 20.2% (inactive) | inactive |  | > 46 µM (inactive) | > 46 µM (inactive) | inactive | -83.6% (active) |  | 
11 | OC1(c2ccc(Cl)cc2)CCN(Cc2c[nH]c3ccccc23)CC1 | 6.53% (inactive) | 15.8 µM (active) and 31.6 µM (active) |  |  | > 46 µM (inactive) | inactive | 8.51% (inactive) |  | 
12 | CC(N)=O | 9.17% (inactive) | inactive | 13.9% (inactive) | > 46 µM (inactive) | > 46 µM (inactive) | inactive |  |  | 
13 | O=c1[nH]c2cc(Cl)ccc2c(O)c1-c1ccc(Oc2ccccc2)cc1 | 3.01% (inactive) | 10 µM (active) | -10.1% (inactive) | > 46 µM (inactive) | > 46 µM (inactive) |  |  |  | 
14 | Cc1nc(N=Nc2ccc(C(=O)O)cc2)c(COP(=O)(O)O)c(C=O)c1O | -5.94% (inactive) | inactive | -19.4% (inactive) |  | > 46 µM (inactive) | inactive | 7.15% (inactive) |  | 
15 | COc1ccccc1N1CCN(CCCCNC(=O)c2ccc3ccccc3c2)CC1 | 1.71% (inactive) | 20 µM (active) and inactive |  |  | > 46 µM (inactive) and > 20.6 µM (inactive) | inactive |  | 5.11% (inactive) | -1.2% (inactive)
16 | NC(N)=NC(N)=Nc1cccc(Cl)c1 | -8.78% (inactive) | inactive | 15.9% (inactive) |  | > 46 µM (inactive) | inactive | 7.69% (inactive) |  | 
17 | O=c1[nH]c(=O)c2nc3ccccc3nc2[nH]1 | -6.22% (inactive) | 12.6 µM (active) |  | > 46 µM (inactive) | > 46 µM (inactive) | inactive | 0.27% (inactive) |  | 
18 | O=c1onc2cnc3ccccc3n12 | -2.81% (inactive) | 12.6 µM (active) and 2.51 µM (active) |  |  | > 46 µM (inactive) | inactive | 1.27% (inactive) |  | 
19 | O=C(O)/C(=C/c1c(C(=O)O)[nH]c2cc(Cl)cc(Cl)c12)c1ccccc1 | 1.71% (inactive) | 12.6 µM (active) | 10.5% (inactive) |  | > 46 µM (inactive) | inactive | -3.51% (inactive) |  | 
20 | Nc1ccc(N2C(=O)c3ccccc3C2=O)c(Cl)c1 | -5.66% (inactive) | inactive |  | > 46 µM (inactive) | > 46 µM (inactive) | inactive | 7.18% (inactive) |  | 
21 | CCn1c(=O)[nH]c2cc(Cl)c(Cl)cc21 | 0.191% (inactive) | 1.26 µM (active) and 251 nM (active) | -18.6% (inactive) |  | > 46 µM (inactive) | inactive | -27.1% (inactive) |  | 
22 | Cn1cc(C(=O)OCC2CCN(CCNS(C)(=O)=O)CC2)c2ccccc21 | -4.52% (inactive) | 12.6 µM (active) and 15.8 µM (active) | -18.9% (inactive) | > 46 µM (inactive) | > 46 µM (inactive) | inactive |  |  | 
